Drawing on PubChem BioAssay (NCI), this text covers growth for eleven compounds.

Molecules are shown by their SMILES. About 83,000 compounds went through this panel and 20% of them were active in at least one assay; those are over-represented in the sample as a whole.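 Activity criterion: percent growth below 10, measured after cells in 96-well plates were exposed to a single compound concentration for 48 hours.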 The source made the active and inactive calls.

The subject of the test is KM12 colon. Kind of test: NCI-60 one-dose screen, 48 h (100 = growth as untreated, 0 = no growth, -100 = all killed). The note with it: 10 µM unless noted.
On to `CCOC(=O)N1CCN(CCCCOc2ccc(C(C)(C)CC)cc2)CC1`, for which the growth is 95.6% (inactive).

As for `Fc1ccc2c(c1)c(-c1nc(-c3c[nH]c4ncccc34)cs1)cn2CCCN1CCCCC1`, the growth is 68.3% (inactive).

For the compound `CCCC1CCCCN1C(=O)OCC(C)C` (stereo unspecified), the growth was 105% (inactive).

As to `COc1ccc(-c2nc(SCC(=O)Nc3ccc(C(C)=O)cc3)[nH]c(=O)c2C#N)cc1`, the growth was 101% (inactive).

For `Nc1ccc(Cl)cn1`, the growth is 100% (inactive).

Take `CCN1CCN(c2nc(C)cc(N(CCCNc3ccnc4cc(Cl)ccc34)Cc3ccco3)n2)CC1`: the growth is 67.9% (inactive).

As for `O=C1NC(=Nc2ccc(S(=O)(=O)Nc3nccs3)cc2)S/C1=C\c1coc2ccccc2c1=O`, the growth is 113% (inactive).

Take `Cn1cc(-c2csc(-c3c[nH]c4ccc(F)cc34)n2)c2cccnc21`: the growth was 20.6% (inactive).

As for `O=C1C(=O)N(CCCCn2cc(-c3ccccc3)nn2)c2ccccc21`, the growth was 104% (inactive).

Turning to `COc1ccc2c(c1)C(Br)=C(CCO)C2c1ccccc1` (stereo unspecified), the growth was 42.8% (inactive).

For the compound `CN(CSc1ccc(Cl)cc1)c1ccc(CSc2ccc(Cl)cc2)cc1`, the growth was 46.1% (inactive).
